Measured values published in PubChem BioAssay (NCI).
About 83,000 compounds went through this panel and 20% of them were active in at least one assay; those are over-represented in the sample as a whole.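 Single-concentration screen, 48 h exposure, 96-well plates. Endpoint: percent growth. Below 10 = active.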 The source made the active and inactive calls.

What was measured:
Test in all cases: NCI-60 one-dose screen, 48 h (100 = growth as untreated, 0 = no growth, -100 = all killed)
Conditions in all cases: 10 µM
DU-145 prostate = system: DU-145 prostate
K-562 leukemia = system: K-562 leukemia
MALME-3M melanoma = system: MALME-3M melanoma
MDA-MB-231 breast = system: MDA-MB-231 breast
RXF 393 renal = system: RXF 393 renal
SF-268 CNS = system: SF-268 CNS
SF-295 CNS = system: SF-295 CNS
SF-539 CNS = system: SF-539 CNS
UACC-257 melanoma = system: UACC-257 melanoma
M14 melanoma = system: M14 melanoma

Measured: growth

COc1cc(-c2nc3ccc(C)cc3[nH]2)ccc1OCc1nnc(-c2ccc(CC(C)C)cc2)o1
inactive: DU-145 prostate 101% | K-562 leukemia 46% | MALME-3M melanoma 98% | MDA-MB-231 breast 88.9% | RXF 393 renal 71.3% | SF-268 CNS 105% | SF-295 CNS 96.3% | SF-539 CNS 91.7% | UACC-257 melanoma 96.8% | M14 melanoma 104%

Cc1nc2cc(-n3c(-c4ccc(F)cc4)nc4ccccc4c3=O)ccc2n1Cc1ccccc1
active: K-562 leukemia 8.27% | MALME-3M melanoma -45.1% | MDA-MB-231 breast -25.5% | RXF 393 renal -31.3% | SF-268 CNS 8.04% | SF-539 CNS -72.6% | UACC-257 melanoma -18% | M14 melanoma 3.21%
inactive: DU-145 prostate 20.8% | SF-295 CNS 47.1%

COCc1cc2c(cc1Br)OCO2
inactive: DU-145 prostate 112% | K-562 leukemia 107% | MALME-3M melanoma 98.6% | MDA-MB-231 breast 110% | RXF 393 renal 107% | SF-268 CNS 100% | SF-295 CNS 99.1% | SF-539 CNS 95.5% | UACC-257 melanoma 101% | M14 melanoma 100%

Cc1ccc(NC(=O)/C=N/O)cc1C
inactive: DU-145 prostate 104% | K-562 leukemia 95.6% | MALME-3M melanoma 108% | MDA-MB-231 breast 95.9% | RXF 393 renal 99.6% | SF-268 CNS 104% | SF-295 CNS 85.4% | SF-539 CNS 96.4% | UACC-257 melanoma 96.4% | M14 melanoma 101%

C/C=C\COc1cc(C)c(Cl)cc1Cl
inactive: DU-145 prostate 111% | K-562 leukemia 114% | MALME-3M melanoma 95.9% | MDA-MB-231 breast 111% | RXF 393 renal 96.2% | SF-268 CNS 114% | SF-295 CNS 99% | SF-539 CNS 104% | UACC-257 melanoma 92% | M14 melanoma 112%

O=C(Nc1cccc(Cl)c1)Nc1cc2ncncc2cc1OCc1cccc(F)c1
active: K-562 leukemia 8.22% | SF-295 CNS 7.22% | UACC-257 melanoma -34.2% | M14 melanoma -18.2%
inactive: DU-145 prostate 18.9% | MALME-3M melanoma 10.8% | MDA-MB-231 breast 27.2% | RXF 393 renal 31.5% | SF-268 CNS 26.6% | SF-539 CNS 36%

Oc1ccccc1-c1nnc(Cn2c(Cc3cccc4ccccc34)nc3ccccc32)o1
inactive: DU-145 prostate 106% | K-562 leukemia 98.6% | MALME-3M melanoma 87.1% | MDA-MB-231 breast 101% | RXF 393 renal 108% | SF-268 CNS 96.6% | SF-295 CNS 93.9% | SF-539 CNS 97.9% | UACC-257 melanoma 100% | M14 melanoma 96.9%

CC(Oc1ccc(Cl)cc1)c1ccccc1 (stereo unspecified)
inactive: DU-145 prostate 107% | K-562 leukemia 101% | MALME-3M melanoma 80.1% | MDA-MB-231 breast 105% | RXF 393 renal 103% | SF-268 CNS 104% | SF-295 CNS 96% | SF-539 CNS 102% | UACC-257 melanoma 98.9% | M14 melanoma 101%

S=c1c2ncccc2c(-c2ccccn2)nn1Cc1ccccn1
inactive: DU-145 prostate 111% | K-562 leukemia 95.6% | MALME-3M melanoma 89.6% | MDA-MB-231 breast 112% | RXF 393 renal 114% | SF-268 CNS 108% | SF-295 CNS 96% | SF-539 CNS 99.7% | UACC-257 melanoma 95.6% | M14 melanoma 89.9%

CCOC(=O)/C(C#N)=C(/C)C1CC1
inactive: DU-145 prostate 108% | K-562 leukemia 117% | MALME-3M melanoma 109% | MDA-MB-231 breast 117% | RXF 393 renal 94.9% | SF-268 CNS 107% | SF-295 CNS 113% | SF-539 CNS 96.8% | UACC-257 melanoma 103% | M14 melanoma 109%

COc1cccc(-c2nnc(COc3ccc(-c4nc5ccc(C)cc5[nH]4)cc3OC)o2)c1
inactive: DU-145 prostate 65.2% | K-562 leukemia 13.5% | MALME-3M melanoma 52.8% | MDA-MB-231 breast 64.5% | RXF 393 renal 85.1% | SF-268 CNS 101% | SF-295 CNS 99.2% | SF-539 CNS 57.4% | UACC-257 melanoma 97.1% | M14 melanoma 53.9%

COc1ccc(-c2nnc(SCC(=O)c3ccccc3)o2)cc1
inactive: DU-145 prostate 102% | K-562 leukemia 92.3% | MALME-3M melanoma 104% | MDA-MB-231 breast 99.3% | RXF 393 renal 94.2% | SF-268 CNS 102% | SF-295 CNS 101% | SF-539 CNS 98.8% | UACC-257 melanoma 89.4% | M14 melanoma 101%

Nc1ccc(Sc2ccc3c4c2cccc4c(=O)n2c4ccccc4nc32)cc1
inactive: DU-145 prostate 39.3% | K-562 leukemia 60.3% | MALME-3M melanoma 34% | MDA-MB-231 breast 54.4% | RXF 393 renal 72.6% | SF-268 CNS 59.4% | SF-295 CNS 12% | SF-539 CNS 48.5% | UACC-257 melanoma 71% | M14 melanoma 45.4%

COc1cc(C2C=C(c3ccc(Cl)cc3)N=C3SC(C)=CN32)cc(OC)c1OC (stereo unspecified)
inactive: DU-145 prostate 99.9% | K-562 leukemia 91.1% | MALME-3M melanoma 88.7% | MDA-MB-231 breast 103% | RXF 393 renal 92.6% | SF-268 CNS 104% | SF-295 CNS 82.2% | SF-539 CNS 99.1% | UACC-257 melanoma 101% | M14 melanoma 95%

CCCCCCCCCCCC(c1ccccc1)N(C)C (stereo unspecified)
inactive: DU-145 prostate 104% | K-562 leukemia 78.9% | MALME-3M melanoma 107% | MDA-MB-231 breast 76.7% | RXF 393 renal 92.5% | SF-268 CNS 111% | SF-295 CNS 97.9% | SF-539 CNS 103% | UACC-257 melanoma 103% | M14 melanoma 104%

CCN(CC)CCn1c(=N)n(CC(O)c2ccc(Cl)c(Cl)c2)c2ccccc21 (stereo unspecified)
active: K-562 leukemia -0.392% | MALME-3M melanoma -35.6% | UACC-257 melanoma -59.8% | M14 melanoma -58.6%
inactive: DU-145 prostate 97% | MDA-MB-231 breast 45.1% | RXF 393 renal 76.3% | SF-268 CNS 87.2% | SF-295 CNS 103% | SF-539 CNS 42.4%

Cc1cc2cc3c(=O)[nH]c(=O)cc-3n(CC(O)C(O)C(O)CO)c2cc1C (stereo unspecified)
inactive: DU-145 prostate 95.5% | K-562 leukemia 108% | MALME-3M melanoma 104% | MDA-MB-231 breast 109% | RXF 393 renal 115% | SF-268 CNS 108% | SF-295 CNS 97.6% | SF-539 CNS 107% | UACC-257 melanoma 110% | M14 melanoma 107%

CCCCn1c(=O)[nH]c2c(c1=O)C(c1ccc(Cl)cc1)c1c([nH]c(=O)n(CCCC)c1=O)N2
inactive: DU-145 prostate 105% | K-562 leukemia 105% | MALME-3M melanoma 89.8% | MDA-MB-231 breast 106% | RXF 393 renal 109% | SF-268 CNS 99% | SF-295 CNS 89.8% | SF-539 CNS 101% | UACC-257 melanoma 96.8% | M14 melanoma 96.6%

O=C(NCCc1nccs1)c1cnc2c(S)cccc2c1
active: K-562 leukemia 4.3% | RXF 393 renal 9.59%
inactive: DU-145 prostate 22.9% | MALME-3M melanoma 40.1% | MDA-MB-231 breast 13.6% | SF-268 CNS 37.7% | SF-295 CNS 38.8% | SF-539 CNS 22.8% | UACC-257 melanoma 17.7% | M14 melanoma 10.7%

CCCc1c(CC)c(=N)c2ccccc2n1C
active: K-562 leukemia -3.78% | MALME-3M melanoma -88.7% | RXF 393 renal 8.09% | SF-295 CNS -51.9% | UACC-257 melanoma -64.1% | M14 melanoma -61.6%
inactive: DU-145 prostate 62% | MDA-MB-231 breast 43.1% | SF-268 CNS 79.5% | SF-539 CNS 68.1%

Cc1cc(=O)oc2cc(OCc3cn(CC(O)CO)nn3)ccc12 (stereo unspecified)
inactive: DU-145 prostate 103% | K-562 leukemia 96.1% | MALME-3M melanoma 109% | MDA-MB-231 breast 104% | SF-268 CNS 109% | SF-295 CNS 107% | SF-539 CNS 95.9% | UACC-257 melanoma 112% | M14 melanoma 106%

c1ccc(CNc2nc(Nc3ccc(-c4nc5ccccc5[nH]4)cc3)c3cn[nH]c3n2)cc1
inactive: DU-145 prostate 25.5% | SF-268 CNS 22.1%
active: K-562 leukemia -17% | MALME-3M melanoma -23.5% | MDA-MB-231 breast -11.1% | RXF 393 renal -68.3% | SF-295 CNS -44.5% | SF-539 CNS 1.69% | UACC-257 melanoma -33.3% | M14 melanoma -34.6%

COc1ccc(-c2nnc(COc3ccc(NC(=O)Nc4ccccc4)cc3F)o2)cc1
inactive: DU-145 prostate 83.3% | K-562 leukemia 71.8% | MALME-3M melanoma 84.1% | MDA-MB-231 breast 74.8% | RXF 393 renal 94.5% | SF-268 CNS 78.6% | SF-295 CNS 98.6% | SF-539 CNS 86.4% | UACC-257 melanoma 96.8% | M14 melanoma 89.8%

O=c1oc2c3ccc4cnccc4c3[nH]c2c2ccccc12
inactive: DU-145 prostate 16.9% | K-562 leukemia 21.1% | MDA-MB-231 breast 68.2% | SF-268 CNS 23% | SF-295 CNS 75.6% | M14 melanoma 67.3%
active: MALME-3M melanoma -80.8% | SF-539 CNS -72.1% | UACC-257 melanoma 1.25%

CCc1c(C(=O)NCc2c(O)ccc3cccc(O)c23)[nH]c(C)c1C(C)=O
inactive: DU-145 prostate 55.1% | K-562 leukemia 16.8% | MALME-3M melanoma 37.4% | MDA-MB-231 breast 48.3% | RXF 393 renal 58.8% | SF-268 CNS 31.1% | SF-295 CNS 11.8% | SF-539 CNS 56.3% | UACC-257 melanoma 35% | M14 melanoma 30.9%

CC(C)C[C@H](NC(=O)CCn1ccc2ccccc2c1=O)B(O)O
inactive: DU-145 prostate 59.6% | K-562 leukemia 62.7% | MALME-3M melanoma 38.2% | MDA-MB-231 breast 53.8% | SF-268 CNS 69.9% | SF-295 CNS 41% | UACC-257 melanoma 34.5% | M14 melanoma 38%
active: RXF 393 renal -5.99% | SF-539 CNS -11.4%

Clc1cc(Cl)c(Cl)c(-c2nc(-c3cccnc3)cs2)c1
inactive: DU-145 prostate 37.2% | K-562 leukemia 12% | MALME-3M melanoma 28.6% | MDA-MB-231 breast 74% | SF-268 CNS 85.8% | SF-295 CNS 100% | SF-539 CNS 81.4% | UACC-257 melanoma 64.2% | M14 melanoma 51.8%

Cc1cc(C(C)(C)CC(C)(C)C)ccc1OCCOCC[N+](C)(C)Cc1ccccc1
active: K-562 leukemia -53.8% | MALME-3M melanoma -35.5% | MDA-MB-231 breast -67.7% | SF-268 CNS -69.7% | SF-295 CNS -14.3% | SF-539 CNS -82.6% | M14 melanoma -83.2%
inactive: DU-145 prostate 22.4% | UACC-257 melanoma 22.9%
